Only some compounds are listed: those with a hit (about 3.9% of all), similar ones and a draw of the others.
CDK5 p35 inh – inhibitors of human CDK5/p35 kinase, primary screen, biochemical, single concentration. 0.01% of 330,000 active. inhibition, % at 10 µM. Recombinant CDK5/p35, ADP-Glo luminescence, 60 min. AID 488839, 2010;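 active = highest replicate inhibition of at least 50% and at least 75% of replicates reaching 50%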;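 note: plate controls were DMSO neutral control for no effect and GW8510 at 10 µM for full effect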
NSD2 HMT inh – NSD2 histone methyltransferase inhibitors, primary screen, biochemical, AlphaScreen, single concentration, set 2. AID 743445, 2014. 0.54% of 310,000 active. NSD2 peptide methylation, 120 min. inhibition, % at 12.5 µM; in the data active = inhibition above about 50%
ALR H2O2 inh – inhibitors of human ALR sulfhydryl oxidase, primary screen, biochemical, H2O2 detection, HRP-luminol luminescence, single point. 3.8% of 290,000 active. inhibition, % (no concentration beside the values). purified ALR, DTT oxidation. AID 485317, 2010;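 active = mean replicate inhibition above about 79%, with every replicate also reaching it, limit read from the data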
Casp6 inh – human caspase-6 inhibitors, primary screen, biochemical, VEID-R110 fluorescence, single point, set 2. P55212. AID 686996, 2013. inhibition, % at 12.5 µM. 0.53% of 350,000 active. purified caspase-6, Z-VEID-R110 cleavage fluorescence;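 active = mean inhibition across replicates at least about 35%, with every replicate also reaching that limit, limit read from the data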;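 note: 0% = median of neutral control wells and 100% = no fluorescence left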
Target sequence (P55212 24-179 limits assumed): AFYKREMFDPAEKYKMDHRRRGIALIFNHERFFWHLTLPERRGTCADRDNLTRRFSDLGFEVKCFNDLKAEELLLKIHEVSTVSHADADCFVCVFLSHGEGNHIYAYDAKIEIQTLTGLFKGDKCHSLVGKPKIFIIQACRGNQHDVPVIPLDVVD
Target sequence (P55212 194-293 limits assumed): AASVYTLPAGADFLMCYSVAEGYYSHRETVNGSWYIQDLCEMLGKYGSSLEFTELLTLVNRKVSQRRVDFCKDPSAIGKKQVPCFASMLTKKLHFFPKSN
Glyco luc inh – increase of ERlucT glycosylation luciferase signal, primary screen, N-linked glycosylation inhibitor project, D54 ERlucT cells, luminescence, set 2. 0.23% of 360,000 active. D54 ERlucT glycosylation luciferase reporter, 24 h; percent of 100 nM tunicamycin response. reporter increase, % at 12.5 µM;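 active = mean luciferase reporter signal, scaled so untreated is 0 and the glycosylation-blocking control 100, at or above a set limit in every replicate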;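 note: luciferase carries N-glycosylation sites so blocking glycosylation raises the light; 0% = median of neutral control wells and 100% = median of 100 nM tunicamycin wells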
Mot1-301 SUMO – yeast Mot1-301 growth rescue at high temperature, primary screen, SUMOylation pathway inhibitor project, S. cerevisiae, ATP luminescence, 38.5C. S. cerevisiae Mot1-301 growth rescue; percent above DMSO median, 100 means doubled. growth rescue, % at 18.8 µM. 1% of 320,000 active. AID 2716, 2010;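 active = every valid replicate shows activation above 250% relative to neutral control wells; inactive = the rest, any valid replicate at or below 250%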;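 note: OY570 slx delta 5 strain wells were the positive control but not used for scaling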
* hit, by the source's call; · = no result shown.

SMILES | CDK5 p35 inh | NSD2 HMT inh | ALR H2O2 inh | Casp6 inh | Glyco luc inh | Mot1-301 SUMO
COc1ccc(-n2cc(-c3ccc(Br)cc3)[nH]c2=S)cc1 | -3 | · | 67 | 3 | 2 | -9
CCOc1ccccc1NC(=O)CSc1nnc(Cc2ccc(OC)cc2)c(=O)n1N | -3 | -1 | -7 | 6 | 0 | -6
COc1ccc(-c2nc(CS(=O)(=O)CC(=O)NCCc3ccc(C)cc3)c(C)o2)cc1 | 2 | 9 | -21 | -1 | 1 | 5
COc1ccc(NS(=O)(=O)c2ccc(NS(=O)(=O)c3cccs3)cc2)cc1 | 0 | 3 | · | 2 | -1 | 5
Cc1ccc(NC2c3ncccc3C(=O)N2C2CCCCC2)cc1 (configuration not stated) | -3 | 3 | 96* | · | 1 | 10
CCC(=O)Nc1ccc(NC(=O)c2ccc3c(c2)OCO3)cc1 | 1 | 2 | 1 | · | 0 | 74
CC(C(=O)NC1CCCC1)N(C(=O)c1snc(C(N)=O)c1N)c1ccc2c(c1)OCCO2 (configuration not stated) | 2 | 0 | 96* | · | -2 | 3
O=C(c1ccc2c(c1)OCO2)N1C[C@@H]2[C@H](c3ccccc31)[C@H](CO)N2C(=O)CC1CC1 | · | · | · | -1 | · | ·
C[C@H](CO)N1C[C@H](C)[C@@H](CN(C)CC2CC2)Oc2cc(-c3ccccc3)ccc2S1(=O)=O | · | · | · | 0 | · | ·
Cc1ccc(N=Cc2cc3c(cc2[N+](=O)[O-])OCO3)cc1[N+](=O)[O-] | · | -1 | -15 | 1 | 3 | -6
C=CCN1C(=O)/C(=C/c2ccc(O)c(OC)c2)S/C1=N/c1nccs1 | 2 | -1 | 25 | · | 0 | 6
O=C(C[C@H]1C[C@@H]2c3cc(NC(=O)Nc4ccc(C(F)(F)F)cc4)ccc3O[C@@H]2[C@H](CO)O1)NCc1ccccn1 | · | · | · | -3 | · | ·
O=c1[nH]c2cc(Br)cnc2nc1/C=C(\O)c1ccc(F)cc1 | 1 | 1 | 7 | 0 | 1 | 338*
Cc1ccc(CNc2ccc(N3CCOCC3)cc2)cc1 | -1 | 12 | 99* | 1 | 3 | -12
CCCC1=C(C(=O)OCC)C(c2ccc(F)cc2)n2ncnc2N1 (configuration not stated) | 1 | 0 | 9 | · | 3 | -6
CC1=CC2=NC(=O)/C(=C/c3coc4ccc(Cl)cc4c3=O)C(=N)N2O1 | -3 | 2 | 97* | 1 | 2 | -2
COc1ccccc1C(=O)Nc1ccc2c(c1)OC[C@H](C)NC[C@H](C)[C@H](OC)CN(C)C2=O | · | · | · | 0 | · | ·
O=C(CSS(=O)(=O)O)N1CCN(C(=O)c2ccoc2)CC1 | 0 | -1 | 98* | -4 | 3 | 2
COCC(=O)N(C)C[C@@H]1Oc2cc(-c3ccc(F)cc3)ccc2S(=O)(=O)N([C@@H](C)CO)C[C@@H]1C | · | · | · | 0 | · | ·
CC(OC(=O)CCN=C1NS(=O)(=O)c2ccccc21)C(=O)Nc1ccc(N(C)C)cc1 (configuration not stated) | -2 | 3 | 99* | -2 | 1 | 0
C=CCSc1nnc(-c2ccccc2N=Cc2c(C)[nH]n(-c3ccccc3)c2=O)c(=O)[nH]1 | -2 | 2 | 97* | · | 1 | -3
CCC1(c2ccc(Cl)cc2)NC(=S)N(c2ccc(C)c(C)c2)N1 (configuration not stated) | 0 | 4 | 97* | -1 | 1 | 5
Cc1ccc(OCCCC(=O)NCc2ccco2)c(C)c1 | · | 4 | 95* | · | · | ·
CN1CCN(S(=O)(=O)c2ccc(N3CCN(c4ccc(O)cc4)CC3)c([N+](=O)[O-])c2)CC1 | 0 | 11 | 98* | 1 | -1 | 600
C[C@H](CO)N1C[C@H](C)[C@H](CN(C)Cc2ccncc2)Oc2c(NC(=O)Nc3ccc4c(c3)OCO4)cccc2C1=O | · | · | · | 0 | · | ·
CN(C)CC(=O)Nc1ccc2c(c1)[C@@H]1C[C@@H](CC(=O)N3CCN(C)CC3)O[C@H](CO)[C@@H]1O2 | · | · | · | -3 | · | ·
O=C(Nc1ccc(N2CCCCC2)cc1)C1CCCN1S(=O)(=O)c1ccc(F)cc1 (configuration not stated) | -2 | 6 | 80* | -7 | -3 | 1
Cc1cc(Nc2ccccc2)n(-c2cccc(Cl)c2)n1 | 1 | -2 | 99* | · | 3 | 20
CCC(=O)NC(NC(=S)Nc1ccccc1Br)C(Cl)(Cl)Cl (configuration not stated) | -3 | · | -4 | 59* | -3 | -11

Screening results deposited in PubChem BioAssay by Broad Institute.
